Substitutions are numbered along the chain they refer to.
Key:
Assay in all cases: yeast three-hybrid, YBZ-1, SC-Leu-His + 0.5 mM 3-AT, 4 days
Conditions in all cases: tags: N-Gal4 AD-HA kept; label: inside an RPR1-promoter hybrid RNA with tandem MS2 sites; ssRNA
PUM1 PUF domain R5-RQV = PUM1 PUF domain R5-RQV (Homo sapiens, UniProt Q14671 828-1176, C1007R;R1008Q;Q1011V)
How it was run: (§1)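 A centromeric plasmid in strain YBZ-1 co-expressed Pumilio-1 PUF domain libraries, randomized at the three base-contacting residues of each repeat, with matching RNA elements; the strain carries a LexA–MS2 coat fusion and a HIS3 reporter. After four days on SC-Leu (input) or SC-Leu-His + 0.5 mM 3-AT (selection), the repeat regions were PCR-amplified and Illumina-sequenced. The interaction score is the log change in variant frequency from input to selection, using log2 and a pseudocount of 1 where absent.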

PUM1 PUF domain R5-LNT = PUM1 PUF domain R5-LNT (Homo sapiens, UniProt Q14671 828-1176, C1007L;R1008N;Q1011T)
How it was run: as §1

PUM1 PUF domain R5-RQW = PUM1 PUF domain R5-RQW (Homo sapiens, UniProt Q14671 828-1176, C1007R;R1008Q;Q1011W)
How it was run: as §1

PUM1 PUF domain R5-CSR = PUM1 PUF domain R5-CSR (Homo sapiens, UniProt Q14671 828-1176, R1008S;Q1011R)
How it was run: as §1

PUM1 PUF domain R5-GVD = PUM1 PUF domain R5-GVD (Homo sapiens, UniProt Q14671 828-1176, C1007G;R1008V;Q1011D)
How it was run: as §1

PUM1 PUF domain R6-QWG = biological target: T1, PUM1 PUF domain R6-QWG (Homo sapiens, UniProt Q14671 828-1176, N1043Q;Y1044W;Q1047G)
T1 sequence: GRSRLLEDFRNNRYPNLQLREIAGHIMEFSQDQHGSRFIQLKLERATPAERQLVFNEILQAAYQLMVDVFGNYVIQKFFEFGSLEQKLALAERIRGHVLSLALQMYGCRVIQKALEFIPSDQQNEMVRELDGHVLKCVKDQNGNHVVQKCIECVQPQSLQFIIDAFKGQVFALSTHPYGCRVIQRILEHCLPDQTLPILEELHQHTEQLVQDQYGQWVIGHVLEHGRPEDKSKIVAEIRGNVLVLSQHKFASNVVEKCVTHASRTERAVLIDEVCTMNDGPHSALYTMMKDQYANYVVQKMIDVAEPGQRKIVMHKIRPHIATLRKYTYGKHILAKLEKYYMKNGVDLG
How it was run: as §1

PUM1 PUF domain R6-TYR = biological target: T2, PUM1 PUF domain R6-TYR (Homo sapiens, UniProt Q14671 828-1176, N1043T;Q1047R)
T2 sequence: T1 sequence with Q216T, W217Y, G220R
How it was run: as §1

PUM1 PUF domain R3-RPA = PUM1 PUF domain R3-RPA (Homo sapiens, UniProt Q14671 828-1176, C935R;R936P;Q939A)
How it was run: as §1

PUM1 PUF domain R4-TRT = PUM1 PUF domain R4-TRT (Homo sapiens, UniProt Q14671 828-1176, N971T;H972R;Q975T)
How it was run: as §1

PUM1 PUF domain R8-PRR = PUM1 PUF domain R8-PRR (Homo sapiens, UniProt Q14671 828-1176, N1122P;Y1123R;Q1126R)
How it was run: as §1

PUM1 PUF domain R6-HWC = biological target: T3, PUM1 PUF domain R6-HWC (Homo sapiens, UniProt Q14671 828-1176, N1043H;Y1044W;Q1047C)
T3 sequence: T1 sequence with Q216H, G220C
How it was run: as §1

PUM1 PUF domain R7-GVD = PUM1 PUF domain R7-GVD (Homo sapiens, UniProt Q14671 828-1176, S1079G;N1080V;E1083D)
How it was run: as §1

PUM1 PUF domain R7-RPI = PUM1 PUF domain R7-RPI (Homo sapiens, UniProt Q14671 828-1176, S1079R;N1080P;E1083I)
How it was run: as §1

PUM1 PUF domain R3-TSE = PUM1 PUF domain R3-TSE (Homo sapiens, UniProt Q14671 828-1176, C935T;R936S;Q939E)
How it was run: as §1

PUM1 PUF domain R1-KKR = PUM1 PUF domain R1-KKR (Homo sapiens, UniProt Q14671 828-1176, S863K;R864K;Q867R)
How it was run: as §1

PUM1 PUF domain R4-SRR = PUM1 PUF domain R4-SRR (Homo sapiens, UniProt Q14671 828-1176, N971S;H972R;Q975R)
How it was run: as §1

PUM1 PUF domain R8-KRY = PUM1 PUF domain R8-KRY (Homo sapiens, UniProt Q14671 828-1176, N1122K;Y1123R;Q1126Y)
How it was run: as §1

## GGCUAGAACUAGUGGAUCCCCCGGCGCCCGGCGGCUCGAGCCCGGGUAAGUGUUAAUAGUCUGCAUGCCGCCGGGCGCCAUGCCUGCAGGUCGACUCUAGAAAACAUG
PUM1 PUF domain R5-RQV
  binding signal: 4.22 log2 enrichment (interaction score)
PUM1 PUF domain R5-LNT
  binding signal: 4.04 log2 enrichment (interaction score)
PUM1 PUF domain R5-RQW
  binding signal: 2.23 log2 enrichment (interaction score)

## GGCUAGAACUAGUGGAUCCCCCGGCGCCCGGCGGCUCGAGCCCGGGUAAGUGUCAAUAGUCUGCAUGCCGCCGGGCGCCAUGCCUGCAGGUCGACUCUAGAAAACAUG
PUM1 PUF domain R5-RQV
  binding signal: 4.73 log2 enrichment (interaction score)
PUM1 PUF domain R5-RQW
  binding signal: 1.8 log2 enrichment (interaction score)
PUM1 PUF domain R5-CSR
  binding signal: 4.8 log2 enrichment (interaction score)

## GGCUAGAACUAGUGGAUCCCCCGGCGCCCGGCGGCUCGAGCCCGGGUAAGUGUGAAUAGUCUGCAUGCCGCCGGGCGCCAUGCCUGCAGGUCGACUCUAGAAAACAUG
PUM1 PUF domain R5-GVD
  binding signal: 5.11 log2 enrichment (interaction score)

## GGCUAGAACUAGUGGAUCCCCCGGCGCCCGGCGGCUCGAGCCCGGGUAAGUGUAAAUAGUCUGCAUGCCGCCGGGCGCCAUGCCUGCAGGUCGACUCUAGAAAACAUG
PUM1 PUF domain R6-QWG
  binding signal: 5.49 log2 enrichment (interaction score)
PUM1 PUF domain R6-TYR
  binding signal: 5.51 log2 enrichment (interaction score)
PUM1 PUF domain R3-RPA
  binding signal: 0.97 log2 enrichment (interaction score)
PUM1 PUF domain R4-TRT
  binding signal: 2.59 log2 enrichment (interaction score)
PUM1 PUF domain R5-CSR
  binding signal: 1.42 log2 enrichment (interaction score)
PUM1 PUF domain R8-PRR
  binding signal: 3.57 log2 enrichment (interaction score)

## GGCUAGAACUAGUGGAUCCCCCGGCGCCCGGCGGCUCGAGCCCGGGUAAGUGAAAAUAGUCUGCAUGCCGCCGGGCGCCAUGCCUGCAGGUCGACUCUAGAAAACAUG
PUM1 PUF domain R6-QWG
  binding signal: 3.38 log2 enrichment (interaction score)
PUM1 PUF domain R6-HWC
  binding signal: 6.25 log2 enrichment (interaction score)

## GGCUAGAACUAGUGGAUCCCCCGGCGCCCGGCGGCUCGAGCCCGGGUAAGUUUAAAUAGUCUGCAUGCCGCCGGGCGCCAUGCCUGCAGGUCGACUCUAGAAAACAUG
PUM1 PUF domain R7-GVD
  binding signal: 2.75 log2 enrichment (interaction score)
PUM1 PUF domain R7-RPI
  binding signal: 2.52 log2 enrichment (interaction score)

## GGCUAGAACUAGUGGAUCCCCCGGCGCCCGGCGGCUCGAGCCCGGGUAAGUGUAAGUAGUCUGCAUGCCGCCGGGCGCCAUGCCUGCAGGUCGACUCUAGAAAACAUG
PUM1 PUF domain R3-TSE
  binding signal: 4.66 log2 enrichment (interaction score)

## GGCUAGAACUAGUGGAUCCCCCGGCGCCCGGCGGCUCGAGCCCGGGUAAGUGUAAAUCGUCUGCAUGCCGCCGGGCGCCAUGCCUGCAGGUCGACUCUAGAAAACAUG
PUM1 PUF domain R1-KKR
  binding signal: 6.78 log2 enrichment (interaction score)

## GGCUAGAACUAGUGGAUCCCCCGGCGCCCGGCGGCUCGAGCCCGGGUAAGUGUAAAUUGUCUGCAUGCCGCCGGGCGCCAUGCCUGCAGGUCGACUCUAGAAAACAUG
PUM1 PUF domain R1-KKR
  binding signal: 7.39 log2 enrichment (interaction score)

## GGCUAGAACUAGUGGAUCCCCCGGCGCCCGGCGGCUCGAGCCCGGGUAAGUGUACAUAGUCUGCAUGCCGCCGGGCGCCAUGCCUGCAGGUCGACUCUAGAAAACAUG
PUM1 PUF domain R4-SRR
  binding signal: 4.09 log2 enrichment (interaction score)

## GGCUAGAACUAGUGGAUCCCCCGGCGCCCGGCGGCUCGAGCCCGGGUAAGUGCAAAUAGUCUGCAUGCCGCCGGGCGCCAUGCCUGCAGGUCGACUCUAGAAAACAUG
PUM1 PUF domain R6-TYR
  binding signal: 5.11 log2 enrichment (interaction score)

## GGCUAGAACUAGUGGAUCCCCCGGCGCCCGGCGGCUCGAGCCCGGGUAAGUGUAAUUAGUCUGCAUGCCGCCGGGCGCCAUGCCUGCAGGUCGACUCUAGAAAACAUG
PUM1 PUF domain R3-RPA
  binding signal: 3.99 log2 enrichment (interaction score)

## GGCUAGAACUAGUGGAUCCCCCGGCGCCCGGCGGCUCGAGCCCGGGUAAGUCUAAAUAGUCUGCAUGCCGCCGGGCGCCAUGCCUGCAGGUCGACUCUAGAAAACAUG
PUM1 PUF domain R7-RPI
  binding signal: 0.71 log2 enrichment (interaction score)

## GGCUAGAACUAGUGGAUCCCCCGGCGCCCGGCGGCUCGAGCCCGGGUAAGCGUAAAUAGUCUGCAUGCCGCCGGGCGCCAUGCCUGCAGGUCGACUCUAGAAAACAUG
PUM1 PUF domain R8-KRY
  binding signal: 3.46 log2 enrichment (interaction score)
PUM1 PUF domain R8-PRR
  binding signal: 4.08 log2 enrichment (interaction score)
